# Experimental data as given in PubChem BioAssay.
# Where “and” joins values, the source holds several entries; their conditions need not be identical. Equal values may be shown once. Records with an inconclusive call do not appear. Calls of active or inactive are those of the source. Rule as the data show it, unless noted: active = inhibition above about 80%; inactive = the rest.
# Tests used:
# [1] = growth inhibition of DIPG glioma cells, dose response, cell-based, SU-DIPG-XIII, MIPE5.0, CellTiter-Glo, qHTS (AID 1347064; cut-off not given, nearly all actives have AC50 up to about 23 µM;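 as to AC50: cells exposed to compound for 48 hours before the viability read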); details: SU-DIPG-XIII viability, CellTiter-Glo ATP luminescence
# [2] = viability loss in pontine glioma line – cell-based, SU-DIPG-XXV, MIPE5.0, CellTiter-Glo, qHTS, dose response (AID 1347065; cut-off not given, nearly all actives have AC50 up to about 26 µM;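 also: cells exposed to compound for 48 hours before ATP readout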); details: CellTiter-Glo ATP luminescence
# [3] = JHH-DIPG-1 glioma cell viability, MIPE5.0 library, CellTiter-Glo luminescence, qHTS (AID 1347067; cut-off not given, nearly all actives have AC50 up to about 26 µM;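 also: cells exposed to compound for 48 hours before readout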); details: JHH-DIPG-1 glioma viability, CellTiter-Glo ATP luminescence
# [4] = SU-DIPG-XXV glioma cell viability, MIPE5.0 library, qHTS (AID 1347068; cut-off not given, nearly all actives have IC50 up to about 30 µM)
# [5] = sensitizers of A549 cells to miR-34 induction, primary screen, imaging, A549 dox-inducible miR-34, nuclei and caspase counts (AID 1347080;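 active = compounds whose cell count with miR-34 switched on is under 0.7 times the count with it off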); details: A549 miR-34 inducible, Hoechst nuclei count, 48 h
# [6] = survival rescue of mitochondrial mutant cells in low glucose, primary screen, MELAS cybrids, Rieske KO mouse fibroblasts, CellTiter-Glo (AID 1508586;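 active = mean z-score across replicates of 1.96 or higher in either the MELAS or the Rieske mutant cell line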;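 also: z relative to plate mean and SD of compound and empty wells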)
# [7] = LFS_MB_P medulloblastoma growth inhibition, cell-based, chromothripsis tumors, cisplatin or BGB combos (AID 1671449); details: LFS_MB_P medulloblastoma cells;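 also: cells exposed for 96 hours; 0% = vehicle DMSO and 100% = killing by high DMSO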
# [8] = HDN33 neuroblastoma growth inhibition, cell-based, chromothripsis tumors, cisplatin or BGB combos (AID 1671450); details: HDN33 neuroblastoma cells, stronger effect = higher value;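 also: cells exposed to compound for four days; 0% = vehicle DMSO and 100% = cell killing by high DMSO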
# [9] = ICB984 medulloblastoma cell growth inhibition, synergistic combos for chromothripsis tumors, cisplatin or BGB combos (AID 1671451; call rule not given here;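 also: cells exposed for 96 hours before readout; 0% = vehicle DMSO and 100% = killing by high DMSO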); details: ICB984 medulloblastoma cells, drug combinations, stronger effect = higher value
# [10] = LFS_MB_1R medulloblastoma cell growth inhibition, synergistic combos for chromothripsis tumors, cisplatin or BGB combos (AID 1671452); details: LFS_MB_1R medulloblastoma cells, stronger effect = higher value;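 also: cells exposed for 96 hours before readout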
# [11] = HTB85 osteosarcoma cell growth inhibition, synergistic combos for chromothripsis tumors, BGB or cisplatin IC20 combos (AID 1671453); details: HTB85 osteosarcoma cells, drug combinations, stronger effect = higher value;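 also: cells exposed for 96 hours before readout; 0% = vehicle DMSO and 100% = high DMSO killing control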
# [12] = CRL2098 osteosarcoma cell growth inhibition, synergistic combos for chromothripsis tumors, BGB or cisplatin IC20 combos (AID 1671454); details: CRL2098 osteosarcoma cells, drug combinations, stronger effect = higher value;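 also: cells exposed for 96 h before readout; 0% = vehicle DMSO and 100% = killing by high DMSO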
# [13] = HD-MB03 medulloblastoma cell growth inhibition, synergistic combos for chromothripsis tumors, BGB or cisplatin IC20 combos (AID 1671455; in the data active = inhibition above about 83%;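 also: 0% = vehicle DMSO and 100% = high DMSO as cytotoxic control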); details: HD-MB03 medulloblastoma cells, stronger effect = higher value
# [14] = UWB1.289 ovarian carcinoma cell growth inhibition, synergistic combos for chromothripsis tumors, BGB or cisplatin combos (AID 1671456); details: UWB1.289 ovarian carcinoma cells, stronger effect = higher value;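 also: cells exposed to compound for four days; 0% = vehicle DMSO and 100% = killing by high DMSO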
# [15] = LFS_MB_2R medulloblastoma cell growth inhibition, synergistic combos for chromothripsis tumors, cisplatin combos (AID 1671457); details: LFS_MB_2R medulloblastoma cells, stronger effect = higher value;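 also: cells exposed to compound for four days before readout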
# [16] = MDA-MB-436 breast carcinoma cell growth inhibition, synergistic combos for chromothripsis tumors, BGB or cisplatin combos (AID 1671458; call rule not given here;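 also: cells exposed for 96 hours; 0% = vehicle DMSO and 100% = killing by high DMSO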); details: MDA-MB-436 breast carcinoma growth inhibition, drug combinations, stronger effect = higher value
# [17] = UWB1.289_BRCA1 ovarian cancer growth, cell-based, BGB or cisplatin combinations (AID 1671459); details: UWB1.289 BRCA1 ovarian carcinoma, drug combinations, stronger effect = higher value
# [18] = human astrocyte viability loss, single and combined drugs, cytotoxicity control for chromothriptic childhood tumor combination screen, cell-based, BGB or cisplatin IC20 combos (AID 1671460); details: Human astrocytes, drug combinations, stronger effect = higher value;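 also: cells exposed to compounds for 96 hours before viability readout; 0% = vehicle and 100% = killing control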
# [19] = growth inhibition of BT084 medulloblastoma cells, cell-based, ICGC_MB145, cisplatin and BGB IC40 combos (AID 1671461); details: drug combinations, stronger effect = higher value;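 also: cells exposed to drugs for 96 hours; 0% = vehicle DMSO and 100% = high DMSO full killing control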
# [20] = growth inhibition of RCMB18 medulloblastoma cells, cell-based, cisplatin and BGB IC40 combos (AID 1671462); details: stronger effect = higher value;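 also: cells exposed to compound for four days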
# [21] = growth inhibition of CRL1545 osteosarcoma cells, cell-based, cisplatin and BGB IC20 combos (AID 1671464); details: stronger effect = higher value;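 also: cells exposed to compound for 96 hours before readout; 0% = vehicle DMSO and 100% = high DMSO killing control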
# [22] = modifiers of HSF1 nuclear foci, imaging, Selleck Cancer Library (AID 1347162; in the data active = plate-normalised HSF1 focus index below about 0.46); details: human cells, at 10 µM; SSMD: measured here: HSF1 foci SSMD mean; cell count: measured here: cell number; plate-normalised HSF1 focus index: stronger effect = lower value
# [23] = SU-DIPG-VI glioma cell viability, MIPE4.0 library, CellTiter-Glo luminescence, qHTS (AID 1347066; cut-off not given, nearly all actives have AC50 up to about 30 µM;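 also: cells exposed to compound for 48 hours before readout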); details: CellTiter-Glo ATP luminescence
# [24] = stronger effect = lower value, cell number ratio, induced over uninduced
# [25] = measured here: relative caspase fold change +Dox/-Dox
# [26] = measured here: total cells with miR-34 induction, stronger effect = lower value
# [27] = measured here: total cells without miR-34 induction
# [28] = MELAS cybrid survival, CellTiter-Glo 48 h, stronger effect = higher value
# [29] = Rieske KO mouse fibroblast survival, CellTiter-Glo 72 h
# [30] = measured here: combination with BGB IC40, at 0.05 µM
# [31] = measured here: with BGB IC20 combination, at 0.5 µM
# [32] = measured here: with cisplatin IC20 combination, at 0.5 µM
# [33] = measured here: combination with cisplatin, at 0.5 µM
# [34] = measured here: combination with cisplatin, at 5 µM
compound,measurement,setting,value
COC1CCN(C(=O)c2cc(Cc3n[nH]c(=O)c4ccccc34)ccc2F)CC1,outcome,[1],inactive
same,outcome,[2],inactive
same,outcome,[3],inactive
same,outcome,[4],inactive
same,fold change,[5]; [24],0.934 (inactive)
same,fold change,[5]; [25],0.846
same,cell count,[5]; [26],6330
same,cell count,[5]; [27],6780
same,z-score,[6]; [28],-0.18 (inactive)
same,z-score,[6]; [29],-0.126
same,inhibition,"[7]; at 0.5 µM, stronger effect = higher value",-12.1% (inactive) and -16.1% (inactive)
same,inhibition,"[7]; measured here: combination with BGB IC20, at 0.005 µM",-30.7% and -15.3%
same,inhibition,"[7]; measured here: combination with BGB IC40, at 0.005 µM",-38.1% and -33.1%
same,inhibition,[7]; [30],-30.5% and -42.3%
same,inhibition,"[7]; measured here: combination with cisplatin, at 0.5 µM, stronger effect = higher value",-37.8% and -19.2%
same,inhibition,"[7]; measured here: combination with cisplatin, at 5 µM, stronger effect = higher value",-40.5% and -57.1%
same,inhibition,"[8]; BGB combo, at 5 µM",-13.6% and 13.4%
same,inhibition,[8]; at 0.5 µM,-10.1% (inactive) and -7.74% (inactive)
same,inhibition,"[8]; cisplatin combo, at 5 µM",23.9% and 26%
same,inhibition,[8]; [31],-20.4% and -10.8%
same,inhibition,[8]; [32],5.53% and -9.06%
same,inhibition,"[8]; single agent, at 5 µM",14.4% and 38.9%
same,inhibition,"[9]; BGB IC20 combo, at 0.005 µM",-4.23% and -19.5%
same,inhibition,"[9]; BGB IC40 combo, at 0.005 µM",-0.687% and -29.1%
same,inhibition,"[9]; BGB IC40 combo, at 0.05 µM",-13.2% and -21.3%
same,inhibition,[9]; at 0.5 µM,-24.6% (inactive) and -24.2% (inactive)
same,inhibition,"[9]; cisplatin combo, at 0.05 µM",-19% and -25.6%
same,inhibition,"[9]; cisplatin combo, at 0.5 µM",-40.6% and -12.4%
same,inhibition,"[9]; cisplatin combo, at 5 µM",-8.06% and -25.7%
same,inhibition,"[9]; measured here: 5 uM single agent, at 5 µM",0.595% and -12.2%
same,inhibition,[10]; at 0.5 µM,-26.2% (inactive) and -13.9% (inactive)
same,inhibition,[10]; [30],-15.2% and -8.03%
same,inhibition,[10]; [33],-30.2% and -13%
same,inhibition,[10]; [34],-19.4% and -3.56%
same,inhibition,[11]; at 0.5 µM,-11.4% (inactive) and 6.36% (inactive)
same,inhibition,"[11]; measured here: with BGB IC20, at 0.5 µM",-12.2% and -3.86%
same,inhibition,"[11]; measured here: with BGB IC20, at 5 µM",12.4% and 5.4%
same,inhibition,"[11]; measured here: with cisplatin IC20, at 0.5 µM",-10.7% and 2.43%
same,inhibition,"[11]; measured here: with cisplatin IC20, at 5 µM",15.8% and -12.3%
same,inhibition,"[11]; single agent, at 5 µM",16.7% and 8.18%
same,inhibition,[12]; at 0.5 µM,-48.1% (inactive) and -65.8% (inactive)
same,inhibition,"[12]; measured here: combination with BGB at IC20, at 0.5 µM",-70.3% and -24.2%
same,inhibition,"[12]; measured here: combination with cisplatin at IC20, at 0.5 µM",-35.2% and -114%
same,inhibition,[13]; at 0.5 µM,-3.93% (inactive) and -2.04% (inactive)
same,inhibition,"[13]; measured here: combo with BGB at IC20, at 0.5 µM",-9.33% and -8.78%
same,inhibition,"[13]; measured here: combo with cisplatin at IC20, at 0.5 µM",4.14% and 1.92%
same,inhibition,[14]; at 0.5 µM,-6.03% (inactive) and 1.25% (inactive)
same,inhibition,"[14]; measured here: inhibition with BGB combination, at 0.05 µM",-33.1% and -12.4%
same,inhibition,"[14]; measured here: inhibition with cisplatin combination, at 0.05 µM",-15.7% and -19.5%
same,inhibition,[15]; at 0.5 µM,-18.3% (inactive) and -16.9% (inactive)
same,inhibition,[15]; [33],-12.3% and -23.2%
same,inhibition,[15]; [34],-8.19% and -16.7%
same,inhibition,[16]; at 0.5 µM,-6.48% (inactive) and 5.83% (inactive)
same,inhibition,"[16]; measured here: BGB combination, at 0.5 µM",-20.6% and -13.1%
same,inhibition,"[16]; measured here: BGB combination, at 5 µM",-22% and -12.5%
same,inhibition,"[16]; measured here: cisplatin combination, at 0.5 µM",-7.18% and 13.4%
same,inhibition,"[16]; measured here: cisplatin combination, at 5 µM",19.7% and 25.3%
same,inhibition,"[17]; BGB combination, concentration series, at 5 µM",-17.2% and 8.15%
same,inhibition,[17]; at 0.5 µM,-15.2% (inactive) and 1.82% (inactive)
same,inhibition,"[17]; cisplatin combination, concentration series, at 5 µM",1.96% and 12.2%
same,inhibition,[18]; at 0.5 µM,-2.67% (inactive) and 18.6% (inactive)
same,inhibition,"[18]; measured here: combo with BGB IC20, at 0.5 µM",-0.687% and 1.82%
same,inhibition,"[18]; measured here: combo with cisplatin IC20, at 0.5 µM",-3.5% and 25%
same,inhibition,[19]; at 0.5 µM,-21.1% (inactive) and -16.8% (inactive)
same,inhibition,"[19]; cisplatin combination, at 0.5 µM",-20.5% and -64%
same,inhibition,"[19]; cisplatin combination, at 5 µM",-29.9% and -19.1%
same,inhibition,"[19]; measured here: BGB IC40 combination 0.05 uM, at 0.05 µM",-40% and -3%
same,inhibition,"[19]; single agent, at 5 µM",-18% and 3.41%
same,inhibition,[20]; at 0.5 µM,-19.3% (inactive) and -19.5% (inactive)
same,inhibition,"[20]; cisplatin combo, at 5 µM",-5.98% and -18.2%
same,inhibition,"[20]; measured here: BGB IC40 combination, at 0.05 µM",-15.8% and -4.12%
same,inhibition,[20]; [33],-25.7% and -45.6%
same,inhibition,"[20]; single agent, at 5 µM",-29.2% and -17.7%
same,inhibition,[21]; at 0.5 µM,8.49% (inactive) and 7.34% (inactive)
same,inhibition,[21]; [31],-9.33% and -2.37%
same,inhibition,[21]; [32],16.1% and 10.8%
same,inhibition,"[21]; single agent, at 0.05 µM",5.73% and -15.4%
same,inhibition,"[21]; single agent, at 5 µM",42.8% and 34.1%
O=C(/C=C/C#Cc1cccc(NS(=O)(=O)c2ccccc2)c1)NO,AC50,[1],1.29 µM (active)
same,AC50,[2],1.82 µM (active)
same,AC50,[3],1.82 µM (active)
same,SSMD,[22],-2.13
same,cell count,[22],6610
same,plate-normalised HSF1 focus index,[22],0.874 (inactive)
C[C@H](Nc1ncnc2nc[nH]c12)c1cc2ccc(F)cc2nc1-c1ccccn1,outcome,[1],inactive
same,outcome,[3],inactive
same,outcome,[4],inactive
Nc1nc2c(c(=O)[nH]1)N1CN(c3ccc(C(=O)N[C@@H](CCC(=O)O)C(=O)O)cc3)CC1CN2 (some centres undefined),outcome,[1],inactive
same,outcome,[3],inactive
CN(C)C(=O)c1cc2cnc(Nc3ccc(N4CCNCC4)cn3)nc2n1C1CCCC1,outcome,[1],inactive
same,outcome,[2],inactive
same,outcome,[3],inactive
same,outcome,[4],inactive
same,fold change,[5]; [24],1 (inactive)
same,fold change,[5]; [25],0.436
same,cell count,[5]; [26],5240
same,cell count,[5]; [27],5220
same,z-score,[6]; [28],-0.462 (inactive)
same,z-score,[6]; [29],-0.582
COc1cccc([C@@H](C)NCCCc2ccccc2Cl)c1,outcome,[1],inactive
same,outcome,[23],inactive
same,outcome,[3],inactive
same,outcome,[4],inactive
CCOCc1nc2c(N)nc3ccccc3c2n1CC(C)(C)O,outcome,[1],inactive
same,outcome,[2],inactive
same,outcome,[4],inactive
NCc1ccc(OCCCc2sc(-c3ccc4c(c3)/C(=N/Nc3nc5ccccc5s3)CCC4)nc2C(=O)O)cc1,outcome,[1],inactive
same,outcome,[2],inactive
same,outcome,[4],inactive
